# IL-1B inflam inh: blocks inflammasome-driven IL-1 beta release. THP-1 LPS/ATP IL-1B secretion, AlphaLISA, 16 h; active compounds read low. activity change, % at 57.5 µM. 360,000 compounds, 4.7% hits. AID 743279; in the data active = activity change below about -50%; inconclusive = mostly about -30% to -49%
#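 THP-1 cells pretreated 1 hr with compounds (up to 57.5 uM final), then stimulated with LPS (250 ng/mL final) plus ATP (1.25 mM final); secreted IL-1B measured by AlphaLISA after 16 hr, decreased signal indicating inhibition.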
# HT1080 IDH1KD tx: HT-1080 IDH1 knockdown cell toxicity (counter line); HT-1080 IDH1 knockdown viability, ATP luminescence, 48 h; Potency, µM (titrated, usually from 46.1 µM), for inactives: top-dose activity, negative = toxicity, usual class: cytotoxic; 360,000 compounds, 2% hits;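 also: potency is read from the fitted curve at half-maximal effect; 0% = DMSO wells and -100% = cell-free medium wells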
#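 Knockdown cells (IDH1KD HT-1080) received compounds 2 h after plating at 750 cells/well and were kept 48 h at 37 °C in 5% FBS RPMI. A CellTiter-Glo luminescence read gave % activity for curve fitting.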
# HT1080NT lethal: kills 2HG-producing HT-1080-NT fibrosarcoma cells; HT-1080-NT fibrosarcoma viability, CellTiter-Glo ATP luminescence, 48 h; Potency, µM (top dose mostly 46.1 µM), for inactives: top-dose activity, negative = less viability, hits mostly cytotoxic; 360,000 compounds, 1.6% hits;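 also: NT is the 2HG producing partner of a matched IDH1 knockdown line; potency is read from the fitted curve at half-maximal effect; 0% = DMSO-treated cells and -100% = media-only wells without cells; nearly all actives have a fitted effect of over 55% in size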
#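 Viability by CellTiter-Glo luminescence after 48 h compound exposure at 37C of HT-1080-NT cells (750/well, RPMI, 5% FBS). % activity scaled between DMSO wells and medium-only wells, then curve-fitted and categorized by curve class.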
# DT40 TDP1 CPT: growth inhibition of DT40 Tdp1-/-;hTDP1 cells with camptothecin (screen for TDP1 inhibitors); chicken DT40 Tdp1-/-;hTDP1 cells + 20 nM CPT, ATP luminescence, 48 h; Potency, µM (series often up to 46.2 µM), without a hit: at the highest dose activity change, negative = growth inhibition, most hits filed as inhibitors; 420,000 compounds, 12% hits; also: potency is read from the fitted curve at half-maximal effect; nearly all actives have a fitted effect of over 55% in size
#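 Chicken DT40 Tdp1-/- cells stably complemented with human TDP1 were seeded at 400 cells/well in medium containing 20 nM camptothecin, exposed to pin-transferred compounds, and grown at 37 °C for at least 48 hr. Viability was read as ATP luminescence.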
# DT40 TDP1 no CPT: qHTS for Inhibitors of human tyrosyl-DNA phosphodiesterase 1 (TDP1): qHTS in cells in absence of CPT | 420,000 compounds, 15% hits | DT40 Tdp1-/- hTDP1 cells, no CPT, ATP luminescence, 48 h | AID 686978, 2013 | Potency, µM (highest dose often 46.2 µM), for the others: at the top dose activity change, negative = growth inhibition, usual class: inhibitors; also: potency is read from the fitted curve at half-maximal effect; nearly all actives have a fitted effect of over 55% in size
#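 Stably hTDP1-transfected Tdp1-null chicken DT40 cells were treated with library compounds minus camptothecin and grown for at least 48 hr at 37 °C, after which cellular ATP was quantified by luminescence.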
# Numbers without * were called inactive; ? = inconclusive; · = no result shown; [ ] = remark or other dose. Hits are enriched below; roughly 19% of the tested compounds scored in any of these assays. Unless noted, calls follow the shape of the dose curve; as a rule, active = well fitted curve in the direction sought with a large enough effect; inconclusive = small, poorly fitted or top-dose-only effect, or another doubt; inactive = no such curve, though single readings can be large; an effect the other way counts as inactive or inconclusive. Unless noted, % is scaled to controls: 0 for no effect and ±100 for the full control effect.
SMILES,IL-1B inflam inh,HT1080 IDH1KD tx,HT1080NT lethal,DT40 TDP1 CPT,DT40 TDP1 no CPT
NS(=O)(=O)c1ccc(NC(=O)COc2ccc(Cl)cc2)cc1,-5.7,0.4%,-0.6%,2.2%,-22.0%
ClCC1=Nc2ccccc2Cc2ccccc21,·,7.1%,-10.6%,-23.5%,?
O=C(NCC1Cc2cccc(-c3cccnc3)c2O1)c1cc(-c2ccccc2)n[nH]1 (centres undefined),·,·,·,-0.9%[9.04 µM],?
COc1ccccc1CNC(=O)c1cc2cccc3c2n1CC(C)S3 (centres undefined),·,·,·,20.6µM*,23.1µM*
O=C1NC(Cc2ccccc2)c2nc3ccccc3c(=O)n2-c2cc3ccccc3cc21 (centres undefined),-5.4,9.2µM*,?,13µM*,13µM*
CCOc1ccc(NC(=O)Cn2cc(C(=O)c3ccc(C)cc3)c(=O)c3cc4c(cc32)OCO4)cc1,·,·,·,-28.1%,-7.0%
Cc1ccc(Cn2cc(C(=O)c3ccc(F)cc3)c(=O)c3cc4c(cc32)OCCO4)cc1,-2.1,-11.6%,-6.7%,?,?
O=S(=O)(c1cccc(C(F)(F)F)c1)N1CCC(c2nc3ccccc3[nH]2)CC1,-18.0,-1.9%,-12.7%,?,23.1µM*
Cc1cc(C(=O)N2CCN(c3ccccc3)CC2)c(C)o1,-5.6,?,3.8%,0.2%,-5.8%
CCCCCCc1cc2cc(C(=O)OCC)c(=O)oc2cc1O,1.0,-10.8%,2.4%,-20.9%,-19.7%
COCCNC(=O)C1(C)Cc2c(-c3cccc(C(N)=O)c3)ccnc2O1 (centres undefined),71.8,1.8%,12.3%,?,-19.1%
NC(=O)c1cccc(Nc2nc(C(N)CCc3ccccc3)cs2)n1 (centres undefined),0.0,?,?,2.06µM*,2.91µM*
CC1Sc2ccccc2N(Cc2ccccc2)C1=O (centres undefined),62.1,3.0%,36.0%,-28.1%,?
CCOc1ccc(-n2c(C)nc3cc(C(=O)NCCC4=CCCCC4)ccc32)cc1,·,·,·,18.4µM*,16.4µM*
CC(C)(C)c1nnc2sc(SCC(=O)N3CCCCC3)nn2c1=O,-92.4*,6.1%,1.2%,?,?
C[C@@H]1CN([C@@H](C)CO)S(=O)(=O)c2ccc(Br)cc2O[C@H]1CN(C)C(=O)C1CCCCC1,-29.9,-10.8%,5.8%,25.9µM*,16.4µM*
O=C(CN1CCN(C(C(=O)Nc2cc(C(F)(F)F)ccc2Cl)c2ccccc2)CC1)NC1CC1 (centres undefined),0.0,-1.8%,-3.6%,20.6µM*,?
N#Cc1ccc(S(=O)(=O)N2CCCCC2c2cc(C(=O)NCc3ccccc3)no2)cc1 (centres undefined),2.1,0.0%,3.8%,?,-49.6%
CCC1=NN(C(=O)Cc2ccccc2)C(O)(c2ccncc2)C1 (centres undefined),13.5,10.3%,5.7%,-3.2%,-0.3%
O=C(O)c1cccc(N2C(=O)C=CC2=O)c1,-0.3,-0.4%,16.0%,?,?
COc1cccc(CN2CCC(n3cc(C(=O)N4CCCCC4)nn3)CC2)c1OC,·,·,·,3.2%,-10.5%
CCSc1nnc(NC(=O)C2CCCN(S(=O)(=O)c3cnc[nH]3)C2)s1 (centres undefined),2.1,-1.0%,-2.9%,-29.4%,0.8%
CCCCOC(=O)Oc1ccc2c(=O)c(Oc3cccc(C)c3)coc2c1,-2.3,1.0%,-4.5%,-10.2%,-16.3%
COc1cc(NC(=O)COC(=O)c2ccccc2SCC(=O)N2CCCC2)cc(OC)c1,3.8,-1.2%,-0.5%,?,?
Cc1ccc(NC(=O)CSc2nc(=O)n(Cc3ccccn3)c3c2CCC3)cc1F,·,·,·,?,16.4µM*
SMILES,IL-1B inflam inh,HT1080 IDH1KD tx,HT1080NT lethal,DT40 TDP1 CPT,DT40 TDP1 no CPT
CCOc1ccc(C(=O)COC(=O)c2nc3nccc(C)n3n2)cc1,6.7,1.2%,1.6%,-1.7%,1.2%
COc1ccc(CNC[C@H]2O[C@@H](n3ccc(=O)[nH]c3=O)[C@H](O)[C@@H]2O)cc1OC,-22.2,0.7%,1.0%,-13.9%,-61.7%
CC(C)(C)NCC(=Cc1ccccc1)C(=O)c1ccccc1,-101.7*,5.8µM*,6.51µM*,2.06µM*,2.06µM*
O=C(O)CCC(=O)Nc1sc2c(c1C(=O)Nc1ccccc1)CCCCC2,0.0,?,20.6µM*,-22.7%,-2.7%
CCOC(=O)N1CCN(C(=O)c2cc(-c3ccc(F)cc3)[nH]c2C)CC1,-9.9,12.8%,11.1%,?,20.6µM*
CC(=O)c1ccc2c(c1)N(Cc1ccc3ccccc3c1)C(=O)C(C)S2 (centres undefined),0.0,?,?,5.8µM*,5.17µM*
C=CCn1c(SCC(=O)NC2CC2)nnc1-c1cccs1,-8.7,15.0%,15.4%,-19.3%,18.8%
Cc1nc2ccccn2c1-c1csc(Nc2cccc(O)c2)n1,-103.6*,1.46µM*,1.64µM*,0.731µM*,1.64µM*
COCc1cc(=O)[nH]c(Nc2nc3ccc(C)cc3o2)n1,-18.9,?,4.3%,4.61µM*,4.61µM*
OC(c1cccc(CN2CCCCC2)c1)c1ncc(-c2cccc3ccccc23)[nH]1 (centres undefined),-7.3,?,16.4µM*,?,?
CN(Cc1ccc(Cl)cc1Cl)C(=O)CNC(=O)c1ccc2c(c1)OCO2,-7.3,-0.2%,-2.1%,-1.7%,-25.0%
COc1ccc(S(=O)(=O)N(C)C[C@H]2Oc3c(NC(=O)C4CCCCC4)cccc3C(=O)N([C@H](C)CO)C[C@@H]2C)cc1,-21.0,-10.2%,-1.8%,?,23.1µM*
COc1ccc(OC)c(CNC(=O)CCn2nc(C)c3c(C)n(-c4ccccc4)nc3c2=O)c1,9.4,10.1%,0.8%,-3.9%,10.3%
COc1cccc(CNC(=O)CCc2c(C)nc3c(c(C)nn3-c3ccc(C)c(C)c3)c2C)c1,·,·,·,20.6µM*,20.6µM*
COc1ccc(C)cc1NC(=O)CN(c1cc(C(F)(F)F)ccc1Cl)S(C)(=O)=O,·,·,·,?,16.4µM*
COc1ccccc1C1CC(c2c(-c3ccccc3)c3cc(Cl)ccc3[nH]c2=O)=NN1S(C)(=O)=O (centres undefined),-10.7,?,25.9µM*,25.9µM*,29.1µM*
